# Sampled rows, rich in hits. Any-hit rate of the full collection: about 6.1%.
# HepG2 viability – qHTS for Inhibitors of TGF-b: Cytotox Counterscreen; HepG2 CAGA-GFP viability, ATP luminescence, 18 h; Potency, µM (top dose mostly 46.1 µM), inactives show at the top dose activity change, negative = cytotoxicity, usual class: cytotoxic; 410,000 compounds, 0.76% hits; AID 588856, 2011
#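 HepG2 CAGA-GFP cells (1000/well, DMEM with 1% FBS) received compound, then TGF-beta at 500 pg/mL final, and were incubated 18 hours at 37 degrees C. Viability was read by CellTiter-Glo luminescence. Media-only wells were set as complete cell-killing and DMSO as no toxicity.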
# ATXN2 expr inh – Primary qHTS for Inhibitors of ATXN expression; AID 1745845, 2022; Potency, µM (titrated, usually from 57 µM), for inactives: at the top dose activity change, negative = inhibition, usual class: inhibitors; 360,000 compounds, 0.72% hits; HEK-293 ATXN2-luciferase reporter, luminescence, 24 h; note: % is set by controls: 0 for no effect and ±100 for the full control effect; nearly all actives have a fitted effect of over 55% in size
#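 qHTS (up to 57 uM final) was run with 24 h compound exposure of reporter cells at 37 °C. Each well was multiplexed: SteadyGlo luminescence measured ATXN2-luciferase expression after a fluorogenic Gly-Phe-AFC viability readout (25 uM final).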
# Gal4-VP16 FLuc – VP16 counterscreen qHTS for inhibitors of ROR gamma transcriptional activity; Drosophila S2 Gal4-VP16 UAS-luciferase, luminescence, 20 h; Potency, µM (top dose mostly 53.6 µM), inactives show at the highest dose activity, negative = inhibition, actives largely listed as inhibitors; 310,000 compounds, 3.5% hits;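 note: Gal4-VP16 expression switched on by copper sulfate through the metallothionein promoter; % is set by controls: 0 for no effect and ±100 for the full control effect; nearly all actives have a fitted effect of over 50% in size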
# RORg inh – qHTS for inhibitors of ROR gamma transcriptional activity; Nuclear receptor ROR-gamma (Mus musculus), P51450; Drosophila S2 Gal4-RORgamma UAS-luciferase reporter, 20 h; Potency, µM (titrated, usually from 53.6 µM), without a hit: at the highest dose activity change, negative = inhibition, most hits filed as inhibitors; 310,000 compounds, 5.4% hits; note: % is set by controls: 0 for no effect and ±100 for the full control effect; nearly all actives have a fitted effect of over 60% in size
# Target sequence (P51450 whole entry, looked up, the tested form may be a part): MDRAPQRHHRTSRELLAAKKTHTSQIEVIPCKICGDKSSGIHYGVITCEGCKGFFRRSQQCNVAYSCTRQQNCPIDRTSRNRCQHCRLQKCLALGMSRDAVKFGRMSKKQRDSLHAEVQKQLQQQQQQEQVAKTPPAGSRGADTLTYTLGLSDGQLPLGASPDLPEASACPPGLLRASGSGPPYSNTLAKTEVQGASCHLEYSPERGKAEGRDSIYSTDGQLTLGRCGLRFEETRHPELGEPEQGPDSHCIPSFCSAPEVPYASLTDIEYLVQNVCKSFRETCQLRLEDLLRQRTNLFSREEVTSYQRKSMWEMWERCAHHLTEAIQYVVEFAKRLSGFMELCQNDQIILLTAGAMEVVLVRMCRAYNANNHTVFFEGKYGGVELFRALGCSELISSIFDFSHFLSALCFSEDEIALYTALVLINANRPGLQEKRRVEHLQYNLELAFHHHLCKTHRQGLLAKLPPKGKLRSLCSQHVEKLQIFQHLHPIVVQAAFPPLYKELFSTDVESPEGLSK
#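 In this cell-based reporter format, copper sulfate (700 uM final) drives Gal4–ROR gamma fusion expression from a metallothionein promoter in Drosophila Schneider cells; compounds preincubated 1 hr, reporter read after 20 hr at ambient temperature.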
# ATXN viability – Viability Counterscreen for Primary qHTS for Inhibitors of ATXN expression. AID 651635, 2014. 400,000 compounds, 0.49% hits. S2 cells (HEK-293 line with an ATXN2-luciferase reporter) viability, CellTiter-Fluor protease fluorescence, 24 h. Potency, µM (top dose mostly 56.7 µM), hits mostly cytotoxic; note: nearly all actives have a fitted effect of over 40% in size
# TGFb SMAD3 inh – qHTS for Inhibitors of TGF-b. HepG2 CAGA-GFP TGF-b/SMAD3 reporter, GFP fluorescence, 18 h; TGF-beta stimulated, 500 pg/mL final. Potency, µM (titrated, usually from 46.1 µM), inactives show at the top dose activity, negative = inhibition, actives largely listed as inhibitors. 410,000 compounds, 1.2% hits. AID 588855, 2011; note: % is set by controls: 0 for no effect and ±100 for the full control effect; nearly all actives have a fitted effect of over 65% in size
#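 Inhibition of TGF-beta-driven CAGA-GFP reporter expression in HEPG2 cells is measured by cellular GFP fluorescence after 18 h stimulation with 500 pg/mL recombinant TGF-beta in 1% FBS medium at 37 degrees C.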
# Starred values were filed as active, the others as inactive; i = inactive; ? = inconclusive; · = no result shown; ! = not confirmed by another sample; [ ] = remark or other dose. Calls come from the whole dose curve; as a rule, active = well fitted curve in the direction sought with a large enough effect; inconclusive = small, poorly fitted or top-dose-only effect, or another doubt; inactive = no such curve, though single readings can be large; an effect the other way counts as inactive or inconclusive. Potency is the fitted concentration of half-maximal effect.
SMILES,HepG2 viability,ATXN2 expr inh,Gal4-VP16 FLuc,RORg inh,ATXN viability,TGFb SMAD3 inh
COc1cc(-c2ccc(C)cc2)cc2c1OCCN(C(=O)CCn1ccc(C)n1)C2,·,·,·,·,i,·
Cc1cccc(Oc2ncnc(N)c2[N+](=O)[O-])c1C,2.5%,7.6%,-0.1%,-6.5%,i,2.8%
Cc1ccccc1/C=c1\s/c(=C\C(=O)C(C)(C)C)[nH]c1=O,-14.9%,-30.0%,0.891µM*,?,?,?
COc1ccc(O)c(C(=O)CC(=O)c2ccc(F)cc2)c1,-45.8%,-38.0%,?,?,i,?
O=C(Nc1ccc(Cl)cc1)c1cc2c(-c3ccccc3)nn(-c3ccccc3)c2s1,-7.4%,-2.7%,·,·,i,-15.2%
CN(N)c1nc(-c2ccccc2)cc(-c2ccccc2)n1,-1.4%,-26.4%,?,12.6µM*,i,10.9%
CCN(CC)CCOC(=O)c1ccc(Nc2c3c(nc4ccccc24)CCC3)cc1,-39.3%,?,·,·,20µM*,?
Cc1cccc(C(=O)Nc2sc3c(c2C#N)CCCCC3)c1,-26.8%,-10.3%,?,7.94µM*,i,-5.4%
CCOC(=O)c1cccc(NC(=S)NC(=O)c2cccnc2)c1,-12.4%,6.8%,?,12.6µM*,i,8.3%
Cc1cccc(CC2CC(=O)N(c3nc4ccccc4s3)C2=O)c1 (centres undefined),1.0%,-3.4%,4.6%,33.2%,i,-6.4%
c1ccc(-c2csc3ncnc(N4CCc5ccccc5C4)c23)cc1,-16.8%,-13.6%,12.6µM*,?,i,?
COc1ccc(OC)c(NC(=O)CC2C(=O)NCCN2C(=O)C(F)(F)F)c1 (centres undefined),-63.2%,3.0%,·,·,i,-7.9%
COc1cccc(NC(=O)c2ccc3[nH]c(C)cc(=O)c3c2)c1,3.5%,-19.2%,·,·,i,?
Nc1nc(CN2CCN(Cc3ccccc3)CC2)nc(N2CCCc3ccccc32)n1,-0.7%,-16.9%,-5.6%,10µM*,i,4.8%
Cc1cccc(Cn2cnc3c(cnn3C(C)(C)C)c2=O)c1,-65.9%,·,·,·,·,?
Cc1nnc(C)n1/N=C/c1ccc(-c2ccccc2Cl)o1,-2.9%,-2.7%,1.2%,-8.9%,i,3.8%
CN(C)c1ncc2nc(-c3ccccc3)c(=O)n(-c3ccccc3)c2n1,·,·,-11.6%,-25.6%,·,·
O=C(Nc1nnc(SCc2cc(=O)n3cc(Cl)ccc3n2)s1)c1cccc(F)c1,1.3%,·,·,·,·,-4.1%
CNNC(=S)NC1CC2CC1C1C=CCC21 (centres undefined),-27.3%,6.2%,10.2%,?,i,-12.8%
NNC(=O)c1cc(-c2ccc(O)cc2)nc2ccc(Br)cc12,-120.8%,·,?,12.6µM*,i,?
c1ccc(-c2ccc(-c3cnc4n3CCCCC4)cc2)cc1,-41.5%,120.4%,11.2µM*,6.31µM*,i,?
Cc1ccc(NS(=O)(=O)c2ccc3[nH]c4c(c3c2)CCCC4)cc1N(C)C,-99.8%,?,·,·,?,?
Clc1ccc(-n2nnnc2SCc2cn3ccccc3n2)cc1,-11.4%,-9.6%,-21.7%,?,i,0.5%
COc1ccccc1NC(=S)N1CC(C)(C)C1=O,5.01µM*,5.0%,-1.2%,-9.0%,i,2.3%
O=C(CCl)Nc1c(C(=O)Nc2ccc3c(c2)OCCO3)oc2ccccc12,15.8µM*,-33.4%,?,0.0%,?,?
SMILES,HepG2 viability,ATXN2 expr inh,Gal4-VP16 FLuc,RORg inh,ATXN viability,TGFb SMAD3 inh
COC(=O)C1=CO[C@@H](C)[C@@H]2CN3CCc4c([nH]c5ccccc45)[C@@H]3C[C@H]12,·,·,-11.7%,18.1%,·,·
CCOc1ccc(CN(CCc2ccc3c(c2)OCO3)Cc2cc(OC)c(OC)cc2OC)cc1,-24.3%,·,·,·,·,11.2µM*
COC(=O)c1ccccc1NC(=O)c1cc[n+](C)cc1,5.62µM*,1.1%,·,·,i,0.0%
Cc1oc(-c2ccc(Cl)cc2)cc1C(=O)O,-7.6%,42.6%,?,14.1µM*,i,1.7%
CC(C)(C)c1csc(NC(=O)c2cccnc2)n1,-10.0%,3.4%,15.9%,?,i,1.6%
Cc1n[nH]c(C)c1Cc1c(F)cccc1Cl,-58.1%,12.5%,-9.3%,15.8µM*,i,?
Cc1ccc(NC(=S)N2CCCCCC2)c(C)c1,-9.8%,27.9%,17.8µM*,?,i,-16.6%
Cc1cnc(C(=O)N2CCN(S(=O)(=O)c3cc(C(F)(F)F)cc(C(F)(F)F)c3)CC2)cn1,-14.1%,·,·,·,i,?
COc1ccccc1/C=N/NC(=S)NCc1ccco1,-13.4%,-15.2%,11.2µM*,2µM*,i,6.3%
Cc1ccc2nc3c(c(Nc4ccccc4)c2c1)CCC3,-41.8%,-35.2%,-2.2%,11.5%,i,12.6µM*
C(=Nc1ccc(/C=C/c2ccnc3ccccc23)cc1)c1ccc2c(c1)OCO2,-37.1%,·,·,·,·,0.3%
